Sampled rows, rich in hits. Any-hit rate of the full collection: about 3.4%.
PLK1 PBD inh: qHTS for Inhibitors of PLK1-PDB (polo-like kinase 1 - polo-box domain): Primary Screen. Potency, µM, inactives show max response, negative = inhibition, most hits filed as inhibitors. Serine/threonine-protein kinase PLK1 (Homo sapiens), P53350. 360,000 compounds, 2.8% hits. Plk1 PBD binding of FITC phosphopeptide, fluorescence polarization; further: series mostly up to about 57 µM; on the % scale 0 is the no-effect control and ±100 the full control effect; nearly all actives have a fitted effect of over 65% in size
VDR inh: Inhibitors of the vitamin D receptor (VDR): qHTS; Vitamin D3 receptor (Homo sapiens), P11473; VDR-SRC2-3 peptide fluorescence polarization, 2 h; Potency, µM, without a hit: max response, negative = inhibition, most hits filed as inhibitors; 400,000 compounds, 0.93% hits; further: on the % scale 0 is the no-effect control and ±100 the full control effect
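VDR–SRC2-3 interaction, FP format. Cmpds 23 nl via pintool, brief spin, 2 h ambient incubation.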
GLS inh: qHTS for Inhibitors of Glutaminase (GLS); Glutaminase kidney isoform, mitochondrial (Homo sapiens), O94925; GLS enzymatic activity, qHTS titration; Potency, µM (doses to about 45.5 µM), for the others: at the highest dose activity change, negative = inhibition, actives largely listed as inhibitors; 410,000 compounds, 0.21% hits; AID 624170, 2012; further: on the % scale 0 is the no-effect control and ±100 the full control effect
Target sequence (O94925 whole entry, looked up, canonical isoform): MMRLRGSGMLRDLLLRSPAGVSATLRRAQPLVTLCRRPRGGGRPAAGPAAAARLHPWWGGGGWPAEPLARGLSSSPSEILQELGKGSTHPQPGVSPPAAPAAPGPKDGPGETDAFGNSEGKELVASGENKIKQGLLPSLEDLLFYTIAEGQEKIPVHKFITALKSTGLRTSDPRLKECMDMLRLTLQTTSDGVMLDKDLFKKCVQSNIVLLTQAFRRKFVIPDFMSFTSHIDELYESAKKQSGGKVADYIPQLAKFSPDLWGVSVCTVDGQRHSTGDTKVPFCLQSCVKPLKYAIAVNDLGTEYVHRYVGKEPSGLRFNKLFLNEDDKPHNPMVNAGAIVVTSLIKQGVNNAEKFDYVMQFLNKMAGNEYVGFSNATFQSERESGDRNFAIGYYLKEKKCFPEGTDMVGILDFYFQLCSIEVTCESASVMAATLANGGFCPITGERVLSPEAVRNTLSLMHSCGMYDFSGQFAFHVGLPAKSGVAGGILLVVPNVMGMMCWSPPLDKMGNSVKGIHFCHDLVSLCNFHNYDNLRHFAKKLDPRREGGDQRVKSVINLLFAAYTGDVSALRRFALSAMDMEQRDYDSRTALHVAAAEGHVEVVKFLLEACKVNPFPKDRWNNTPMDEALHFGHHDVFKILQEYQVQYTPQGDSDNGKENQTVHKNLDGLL
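Human kidney-isoform GLS in 45 mM KH2PO4 pH 8.2, 0.02% Tween-20, with compound, started with 1mM L-Glutamine (added stock). Glutamate oxidase/HRP/Amplex red coupled fluorescence read at start and after 30 min at RT.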
PKM2 activator: qHTS Assay for Activators of Human Muscle isoform 2 Pyruvate Kinase; Pyruvate kinase PKM (Homo sapiens), P14618; purified PKM2, Kinase-Glo ATP luminescence, activation; response scale: 0% is enzyme alone, no compound; Potency, µM (series often up to 57.5 µM), for the others: top-dose activation, usual class: activators; 260,000 compounds, 0.34% hits; further: on the % scale 0 is the no-effect control and ±100 the full control effect; nearly all actives have a fitted effect of over 55% in size
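Kinase-Glo luminescence reports ATP generated from ADP (0.1 mM) and PEP (0.5 mM) by purified hPK-M2 after 1 h at room temperature, pH 7.2 imidazole buffer; intermediate enzyme activity allows detecting inhibitors and activators.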
Mito fusion act: qHTS Assay for Small Molecule Inhibitors of Mitochondrial Division or Activators of Mitochondrial Fusion; S. cerevisiae fusion-defective mutant growth rescue, CellTiterGlo 48 h; Potency, µM (top dose mostly 46.1 µM), for the others: top-dose growth rescue (activation), usual class: activators; 320,000 compounds, 0.23% hits; AID 485298, 2010; further: % of control where 0% means no effect; nearly all actives have a fitted effect of over 45% in size
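Read-out: ATP-based luminescence (CellTiterGlo, 10 min ambient) reporting growth of fusion-defective ts yeast after 48 hours at 37C on glycerol/ethanol YPEG medium in the presence of compound.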
GCN5L2 inh: qHTS Assay for Inhibitors of GCN5L2 | GCN5L2 HAT assay, ThioGlo1 CoA-SH fluorescence | Potency, µM (highest dose often 58.9 µM), without a hit: at the highest dose activity change, negative = inhibition, actives largely listed as inhibitors | 390,000 compounds, 0.21% hits | Histone acetyltransferase KAT2A (Homo sapiens), Q92830; further: on the % scale 0 is the no-effect control and ±100 the full control effect
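Preincubate 20nM GCN5L2 with compound 15 min, RT → add 50uM ThioGlo1 + 75uM H3(1-25) + 70uM acetyl-CoA → read fluorescence 0 and 20 min. Primary qHTS; fluorescent artifacts likely.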
Active calls of the source: *; u = inconclusive; x = no result shown; [ ] = remark or other dose. The call rests on the fitted dose curve; in most records, active means well fitted curve in the direction sought with a large enough effect; inconclusive means small, poorly fitted or top-dose-only effect, or another doubt; inactive means no such curve, though single readings can be large; an effect the other way counts as inactive or inconclusive. Potency means the concentration at half of the fitted maximal effect.

SMILES	PLK1 PBD inh	VDR inh	GLS inh	PKM2 activator	Mito fusion act	GCN5L2 inh
CCOC(=O)N1CCN(CCC(=O)c2ccc(OC)cc2)CC1	-20%	u	0%	3%	-7%	-9%
Cc1ccc(-n2sc3cc(F)ccc3c2=O)c(C)c1	3µM*	x	u	x	x	x
O=C(NCc1ccc2c(c1)OCO2)c1ccc(COc2cc(Cl)ccc2Cl)o1	-1%	-14%	1%	4%	14µM*	-7%
O=C(Nc1ccc(NC(=O)c2ccccc2)nc1)c1ccncc1	17µM*	u	13%	0%	1%	0%
CCCN1C(=O)C(NC(C)=O)c2ccccc21 (stereo not given)	1%	-2%	5%	1%	1%	-4%
CCOC(=O)c1ccc(NC(=O)C2=C(C)C(=O)OC23CCCCCC3)cc1	x	12%	2%	x	x	-15%
Nc1ccc2nc(-c3cc(Cl)c(N)c(Cl)c3)[nH]c2c1	24µM*	u	19%	0%	-3%	-14%
O=S1(=O)CCOC[C@H](CC2CCCCC2)N1Cc1ccccc1	0%	-2%	0%	-1%	-1%	-4%
O=C(c1ccc(CS(=O)Cc2ccccc2Cl)o1)N1CCN(c2cccc(Cl)c2)CC1 (stereo not given)	-3%	0%	13%	x	35µM*	-13%
CCc1cccc(NS(=O)(=O)c2ccc3c(c2)oc(=O)n3C)c1	-6%	-8%	7%	3.2µM*	14%	-3%
O=C(O)CSCC(=O)Nc1ccc(-c2nc3ccccc3s2)cc1	9.5µM*	u	13%	-37%	3%	-16%
Fc1ccc(Nc2nc(SCc3cccc(Cl)c3)nc3ccccc23)cc1	x	-3%	-7%	x	x	-4%
CCOC(=O)c1c(NC(=O)C2CCCCC2C(=O)O)sc2c1CCCCC2 (stereo not given)	u	-13%	4%	-19%	-4%	-8%
Cn1c(=O)[nH]c(=O)c2c1nc(Br)n2CCCc1ccccc1	x	x	x	2%	-1%	2%
CCOc1ccccc1N1CC(C(=O)N2CCc3ccccc3C2)CC1=O (stereo not given)	3.4µM*	u	u	-6%	2%	-5%
Cc1ccccc1-n1c(Cn2c(=O)sc3ccccc32)nnc1SCC(=O)NCC1CCCO1 (stereo not given)	21µM*	-7%	19%	0%	1%	0%
O=C(CCS(=O)(=O)c1cc2c(cc1Cl)NC(=O)CO2)NCc1ccc(Cl)cc1	x	9%	-2%	x	x	-1%
N#Cc1ccccc1C[C@H](N)C(=O)NC[C@H]1O[C@@H](n2cnc3c(N)ncnc32)[C@H](O)[C@@H]1O	4%	x	-8%	x	x	x
Clc1ccccc1CO/N=C1\CCCc2nonc21	2%	2%	3%	u	15%	-7%
CCC1=C2CC[C@H]3C(=O)N(CC(=O)OC)C(=O)[C@H]3[C@H]2[C@@]2(C)C(=NCCc3c[nH]c4ccccc34)OC(=O)N2C1=O	x	x	x	3%	x	x
CCCCN(C)CCCNC(=O)Cn1ncc2c3ccccc3n(Cc3cc(C)ccc3C)c2c1=O	x	9%	-7%	x	x	-4%
COCCOC(=O)/C(=C\c1cc(C(C)(C)C)c(O)c(C(C)(C)C)c1)C(C)=O	-10%	35µM*	1%	5%	-1%	-6%
COc1ccc(OC)c(C2CC(=O)N3CN(c4ccccc4)CSC3=C2C#N)c1 (stereo not given)	27µM*	20µM*	15%	-28%	3%	28µM*
CCOC(=O)C1=C(C)Nc2nc(=S)[nH]n2C1c1ccc(Cl)cc1 (stereo not given)	24µM*	79µM*	-26%	0%	-3%	-1%
COc1ccc(OC)c(CN2CCN(C(=O)CN3C(=O)NC4(CCCC4)C3=O)CC2)c1	-3%	-13%	19%	x	0%	-2%
SMILES	PLK1 PBD inh	VDR inh	GLS inh	PKM2 activator	Mito fusion act	GCN5L2 inh
CCOc1ccc2c(c1)[nH]c(=S)n2C	13µM*	u	-9%	5%	-3%	-3%
CC1=CC2=NC(=O)/C(=C\c3ccc(-c4cccc(Cl)c4)o3)C(=N)N2O1	1%	28%	-3%	17%	-2%	-18%
N#CC(C(=O)Nc1ccccc1)=C1Nc2ccccc2N1	-4%	1%	-1%	-2%	8%	0%
CCOC(=O)N1CCN(c2nc(-c3ccco3)cc(C(F)(F)F)n2)CC1	-11%	-4%	-4%	0%	0%	4µM*
CCN1C(=O)NC(c2ccccc2)C1=O (stereo not given)	-7%	-4%	-1%	x	0%	21%
Cc1cc(CN(Nc2ccccc2)c2ccccc2)cc(C)n1	-4%	x	33%	x	x	x
CN(C)C(=O)CN1C(=O)c2cccc3cccc1c23	2%	6%	3%	0%[11.5 µM]	3%	-3%

Compound activity as filed in PubChem.
